Compounds without any hit were thinned out: in the full panel of roughly 83,000, 20% have a hit.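 Single-concentration screen, 48 h exposure, 96-well plates. Endpoint: percent growth. Below 10 = active.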 Values without a mark were called inactive. Active and inactive are the calls of the source.
Experiments:
Assay in all cases: NCI-60 one-dose screen, 48 h (100 = growth as untreated, 0 = no growth, -100 = all killed)
Settings in all cases: 10 µM unless noted
[1] = system: SK-MEL-2 melanoma
[2] = system: EKVX NSCLC
[3] = system: SN12C renal
[4] = system: UO-31 renal
[5] = system: TK-10 renal
[6] = system: ACHN renal
[7] = system: CAKI-1 renal
[8] = system: A498 renal
[9] = system: CCRF-CEM leukemia
[10] = system: MOLT-4 leukemia

SMILES	growth [1]	growth [2]	growth [3]	growth [4]	growth [5]	growth [6]	growth [7]	growth [8]	growth [9]	growth [10]
C=C(C)[C@@H]1CC[C@]2(CN)CC[C@]3(C)[C@H](CC[C@@H]4[C@@]5(C)CCC(=O)NC(C)(C)[C@@H]5CC[C@]43C)[C@@H]12	98.8%	87.3%	65.6%	58.9%	114%	69.1%	59.9%	96.2%	20.9%	21.5%
CC1(C)C(=O)/C(=C\c2ccccn2)C[C@]2(C)[C@H]3CC[C@@H]4[C@@H](C(=O)/C=C/c5ccccn5)CC[C@@]4(C)[C@]3(C)CC[C@@H]12	-25.6% (active)	-16.4% (active)	-4.12% (active)	-99.6% (active)	-21.7% (active)	-89% (active)	-20.3% (active)	-80.6% (active)	6.8% (active)	7.28% (active)
Cc1cc2nc3c4cc([N+](=O)[O-])cc([N+](=O)[O-])c4n(CCN(C)C)c3nc2cc1C	108%	82.7%	59.7%	40.4%	117%	35.5%	49.6%	97%	63.1%	31.3%
COc1cc(/C=N/NC(=S)NNC(=S)NC2CCCCC2)cc(OC)c1OC	108%	84.1%	87.8%	70.3%	147%	94.2%	77.7%	96.6%	88.7%	73.8%
COC(=O)[C@]12CC[C@@H](C)[C@H](C)[C@@H]1C1=CC[C@@H]3[C@@]4(C)C[C@@H](OC(C)=O)[C@H](O)[C@@](C)(CO)[C@@H]4[C@H](O)C[C@@]3(C)[C@]1(C)CC2	-84.2% (active)	-91.8% (active)	-78.3% (active)	-74.1% (active)	-96.9% (active)	-88.3% (active)	-85.6% (active)	-95.9% (active)	-68% (active)	-55.9% (active)
O=C1CCN2C(=O)Nc3ccccc3C2C1 (stereo not given)	110%	99.8%	94.2%	94.1%	104%	106%	89.6%	120%	106%	97.8%
CCCC1CCCCN1C(=O)OCC(C)C (stereo not given)	108%	104%	102%	74.5%	107%	100%	90.2%	108%	96.3%	95.3%
N#C/C(=C\c1ccc(-c2ccccc2)o1)c1nc(-c2ccco2)cs1	106%	37.3%	92.3%	55.2%	55.8%	93.4%	85.2%	125%	95.9%	98.7%
COc1cnc2c(c1)C(=O)c1c-2n(CCCNC2=NCCS2)c(=O)c2cc([N+](=O)[O-])ccc12	73.1%	11.3%	13.5%	-71% (active)	-89.2% (active)	-77.8% (active)	13.3%	-36% (active)	-10.9% (active)	-11.3% (active)
COc1cc2ncnc(Nc3ccc(OCc4cccc(F)c4)c(Cl)c3)c2cc1NC(=O)C1CCCC1	86.2%	37.6%	85.2%	30.5%	18.4%	47.6%	55.9%	20.8%	92.6%	84%
c1ccc(-c2nc(Nc3ccc(-c4nc5ccccc5[nH]4)cc3)nc(N3CCOCC3)n2)cc1	-52.7% (active)	-66.9% (active)	-62.8% (active)	-60.6% (active)	-58.1% (active)	-58.9% (active)	-89.4% (active)	-83.4% (active)	-15.7% (active)	-37.8% (active)
Fc1ccc(Nc2nnc(-c3ccc(Cl)cc3)o2)cc1	106%	92.1%	103%	85.4%	137%	107%	92.8%	92.8%	58.4%	88.4%
CCOC(=O)C1OC1(c1ccccc1)c1ccccc1 (stereo not given)	112%	101%	98.7%	88.1%	107%	103%	79.5%	106%	100%	105%
CC(C)/C=C/CC[C@](C)(O)[C@H]1CC[C@]2(C)[C@@H]1CC[C@@H]1[C@@]3(C)C/C(=C/c4cccc(C(F)(F)F)c4)C(=O)C(C)(C)[C@@H]3CC[C@]12C	126%	103%	89.2%	79.6%	157%	97%	64.3%	99%	86.9%	88.3%
C[C@H]1[C@@H]2[C@H]3CC[C@@H]4[C@@]5(C)Cc6c([nH]c7ccccc67)C(C)(C)[C@@H]5CC[C@@]4(C)[C@]3(C)CC[C@]23CO[C@]1(C)[C@@H](C(=O)/C=C/c1ccccn1)C3	115%	102%	87.1%	60.4%	123%	92.4%	63%	101%	63%	78.8%
Cn1cc(-c2csc(-c3cn(C(=O)OC(C)(C)C)c4ccc(Br)cc34)n2)c2cccnc21	91.5%	79.2%	87.4%	82.4%	92.5%	48.8%	79.3%	96.3%	71%	97.4%
CCN1CCN(C(=O)[C@]23CCC(C)(C)C[C@@H]2C2=CC[C@@H]4[C@@]5(C)C/C(=C/c6ccncc6)C(=O)C(C)(C)[C@@H]5CC[C@@]4(C)[C@]2(C)CC3)CC1	-30.8% (active)	15.3%	-70.1% (active)	-92.7% (active)	32.3%	3.29% (active)	23.2%	-22.6% (active)	3.73% (active)	-12.2% (active)
CN(C)CCCCC(C(=O)CBr)(c1ccccc1)c1ccccc1	53.8%	48.8%	20.8%	-56.1% (active)	-47.6% (active)	-65.4% (active)	-23.5% (active)	40.2%	5.74% (active)	0.308% (active)
N#CC1=C(N)Oc2c(c(N)nn2-c2ccccc2)C1c1ccc(Cl)cc1 (stereo not given)	103%	90.7%	97.8%	61.2%	152%	93.1%	86.8%	97.8%	101%	98.8%
COc1ccc(-c2nc(SCC(=O)Nc3ccc(C(C)=O)cc3)[nH]c(=O)c2C#N)cc1	104%	102%	94.5%	105%	98.4%	101%	96.2%	98.1%	109%	103%
CC1(C)NCCC[C@]2(C)[C@H]3CC[C@@H]4[C@H]5[C@H](C(=O)/C=C/c6ccccn6)CC[C@]5(CO)CC[C@@]4(C)[C@]3(C)CC[C@@H]12	108%	101%	62.4%	66.8%	176%	73.4%	32.7%	84%	12.3%	3.77% (active)
COc1ccccc1-n1cnc(N)c1C(=O)c1cc(OC)c(OC)c(OC)c1	57.1%	55.3%	62.3%	55.2%	80.8%	58.6%	39.8%	26.6%	24.2%	50.8%
CCN(CC)CCCCCCNc1ccnc2cc(Cl)ccc12	128%	76.5%	84.9%	86.1%	113%	111%	84.2%	118%	113%	101%

— PubChem BioAssay (NCI)
